Results filed as inconclusive are left out. A call without a number means that no potency is given here. Activity calls are given as the source filed them. The call rests on the fitted dose curve; in most records, active means well fitted curve in the direction sought with a large enough effect; inconclusive means small, poorly fitted or top-dose-only effect, or another doubt; inactive means no such curve, though single readings can be large; an effect the other way counts as inactive or inconclusive.
Assay: BET inhibitor-based combinations targeting novel dependencies in MECOM-rearranged (r) AML: UCSD-AML1 cell line (AID 2202235); further: nearly all actives have a fitted effect of over 40% in size
Details: UCSD-AML1 AML cells viability, CellTiter-Glo, 48 h; series mostly up to 46 µM
Procedure, shortened: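 Activity is given as area under the curve and as Z-AUC, mean-centred within each cell line. It comes from 11-point dose curves normalized to DMSO and empty wells. CellTiter-Glo luminescence was read after 48 hr drug exposure of 500 cells/well.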
Potency means the concentration at half of the fitted maximal effect.

SMILES	Potency
COC1(CS(=O)c2ccccc2)CCN(CCc2c[nH]c3ccc(F)cc23)CC1 (centres undefined)	inactive
C=C1C[C@@H]2[C@H](CC[C@]3(C)C(=O)CC[C@@H]23)[C@@]2(C)C=CC(=O)C=C12	inactive
O=C1CC[C@@]2(O)[C@H]3Cc4ccc(O)c5c4[C@@]2(CCN3CC2CC2)[C@H]1O5	inactive
C[C@@H]1O[C@@H](O[C@H]2C[C@@H](O)[C@]3(CO)[C@H]4[C@H](O)C[C@]5(C)[C@@H](C6=CC(=O)OC6)CC[C@]5(O)[C@@H]4CC[C@]3(O)C2)[C@H](O)[C@H](O)[C@H]1O	0.0833 µM (active)
CC(C)(O)C(=O)Nc1ccc([N+](=O)[O-])c(C(F)(F)F)c1	inactive
N=c1c2c(-c3ccccc3)c(-c3ccccc3)n(Cc3ccccc3)c2ncn1C1CCC(O)CC1 (centres undefined)	1.32 µM (active)
N[C@@H](Cc1ccc(N(CCCl)CCCl)cc1)C(=O)O	2.95 µM (active)
COc1cccc2c1C(=O)c1c(O)c3c(c(O)c1C2=O)C[C@@](O)(C(=O)CO)CC3OC1CC(N2CCOC(OC)C2)C(O)C(C)O1 (some centres undefined)	0.0047 µM (active)
CC1=C(O)C(=O)C=C2C1=CC=C1[C@@]2(C)CC[C@@]2(C)[C@@H]3C[C@](C)(C(=O)O)CC[C@]3(C)CC[C@]12C	1.05 µM (active)
CCCCCC[C@H]1C(=O)O[C@H](C)[C@H](NC(=O)c2cccc(NC=O)c2O)C(=O)O[C@@H](C)[C@@H]1OC(=O)CC(C)C	inactive
C[C@]12CC[C@H]3[C@@H](CCC4=CC(=O)CC[C@@]43C)[C@H]1CC[C@H]2OC(=O)CCC1CCCC1	inactive
CCN1C[C@]2(OC(=O)c3ccccc3NC(C)=O)CC[C@H](OC)[C@@]34[C@H]5CC6[C@@H](OC)C[C@](O)(C(C[C@@H]23)[C@@H]14)[C@@]5(O)[C@@H]6OC	inactive
C[C@](O)(COc1ccc(C#N)cc1)C(=O)Nc1ccc(C#N)c(C(F)(F)F)c1	inactive

Assay: BET inhibitor-based combinations targeting novel dependencies in MECOM-rearranged (r) AML: AML-191 cell line (AID 2202236; further: nearly all actives have a fitted effect of over 35% in size)
Details: AML-191 viability, CellTiter-Glo luminescence, 48 h; series mostly up to 46 µM
Procedure, shortened: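 Cells were plated at 500 per well and exposed to an 11-point dose series of each drug for 48 hr. Viability was measured by CellTiter-Glo luminescence, normalized to DMSO and empty-well controls, and summarized as AUC and per-cell-line Z-AUC.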

SMILES	Potency
O=C1CC[C@@]2(O)[C@H]3Cc4ccc(O)c5c4[C@@]2(CCN3CC2CC2)[C@H]1O5	inactive
CC(NC(C)(C)C)C(=O)c1cccc(Cl)c1 (centres undefined)	inactive
COc1cccc2c1C(=O)c1c(O)c3c(c(O)c1C2=O)C[C@@](O)(C(=O)CO)CC3OC1CC(N2CCOC(OC)C2)C(O)C(C)O1 (some centres undefined)	0.0053 µM (active)
CC1=C(O)C(=O)C=C2C1=CC=C1[C@@]2(C)CC[C@@]2(C)[C@@H]3C[C@](C)(C(=O)O)CC[C@]3(C)CC[C@]12C	0.934 µM (active)
C#CC1(O)CCC2C3CCC4=CC(=O)CCC4(C)C3CCC21C (centres undefined)	inactive
C[C@]12CC[C@H]3[C@@H](CCC4=CC(=O)CC[C@@]43C)[C@H]1CC[C@H]2OC(=O)CCC1CCCC1	inactive

— PubChem BioAssay (NCATS)
